These results are taken from PubChem BioAssay.

Experiment [1] is described as follows: antimalarial activity against Dd2 strain (AID 2302;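 active means growth inhibition above 50% at the single 2 µM test dose, taken to imply half-maximal potency below 2 µM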;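 further: 0% = DMSO untreated growth and 100% = chloroquine plus artemisinin killed control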). The following applies: P. falciparum Dd2 in RBCs, LDH growth readout, 72 h; at 2 µM; stronger effect = higher value.
Experiment [2] can be described thus: human hepatoma cell viability loss – ATP luminescence, cytotoxicity control for P. falciparum antimalarial project, primary screen (AID 2303;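 active means inhibition above 50%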;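 further: 0% = DMSO wells and 100% = digitonin-killed cells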). Particulars: HepG2 viability, 24-48 h, at 10 µM, stronger effect = higher value.
For experiment [3], the target named is L-lactate dehydrogenase (Plasmodium falciparum (isolate CDC / Honduras)) (UniProt Q27743). Kind of experiment: PfLDH activity inhibition – cell lysate, 3D7 strain, counter-screen for P. falciparum growth inhibition project (AID 2304).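 Further: 0% = vehicle and 100% = reference inhibitor.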 Particulars: P. falciparum 3D7 crude extract, LDH APAD/NBT absorbance; at 2 µM; stronger effect = higher value. On the technique in general: The purpose of a counterscreen is to sort out artefacts and off-target activity.
Sequence of L-lactate dehydrogenase (Plasmodium falciparum (isolate CDC / Honduras)) (Q27743 whole entry, looked up): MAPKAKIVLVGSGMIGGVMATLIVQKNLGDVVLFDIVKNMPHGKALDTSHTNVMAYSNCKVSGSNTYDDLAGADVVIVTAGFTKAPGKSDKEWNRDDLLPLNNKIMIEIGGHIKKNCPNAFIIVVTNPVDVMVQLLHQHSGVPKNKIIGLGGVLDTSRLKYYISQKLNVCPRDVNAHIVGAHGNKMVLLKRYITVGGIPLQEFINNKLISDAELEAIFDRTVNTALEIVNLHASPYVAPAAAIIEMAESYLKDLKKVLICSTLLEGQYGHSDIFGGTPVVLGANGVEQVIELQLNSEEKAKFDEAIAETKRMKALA

A short description of experiment [4]: inhibition of 3D7 malaria parasite growth – strain 3D7 (AID 2306).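 Further: 0% = DMSO wells and 100% = chloroquine plus artemisinin control wells.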 The following applies: P. falciparum 3D7 erythrocytic growth, LDH absorbance, 72 h; at 2 µM; stronger effect = higher value.
Experiment [5] has as its target Calcium-dependent protein kinase 1 (Plasmodium falciparum (isolate 3D7)) (UniProt P62344). Nature of the experiment: PfCDPK1 kinase inhibitors, biochemical, TCAMS library (AID 1159585; cut-off not given, nearly all actives have IC50 up to about 0.98 µM;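 further: inhibitors leave more ATP so luminescence rises with inhibition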). Particulars: recombinant PfCDPK1, Kinase-Glo ATP depletion luminescence. For orientation: Kinase-Glo reads ATP consumption through a luciferase reaction.
Experiment [6] addresses Plasmodium falciparum protein kinase 6 (PK6, PF3D7_1337100) (UniProt Q8IDW1). Nature of the experiment: PfPK6 kinase inhibitors, biochemical, TCAMS library (AID 1159586). The following applies: recombinant PfPK6, Kinase-Glo ATP depletion luminescence.
Experiment [7] has as its target Protein kinase 7 (PK7), Plasmodium falciparum 3D7 (PF3D7_0213400) (UniProt Q7YTF7). Kind of experiment: inhibition of Plasmodium PK7 catalytic activity – biochemical, TCAMS antimalarial set, Kinase-Glo luminescence (AID 1159587). Particulars: recombinant PfPK7, Kinase-Glo ATP depletion luminescence.
In experiment [8] the target is Calcium-dependent protein kinase 4 (Plasmodium falciparum (isolate 3D7)) (UniProt Q8IBS5). Kind of experiment: PfCDPK4 kinase inhibitors, biochemical, TCAMS library (AID 1159588; cut-off not given, nearly all actives have IC50 up to about 0.91 µM). The following applies: recombinant PfCDPK4, Kinase-Glo ATP depletion luminescence.
Sequence of Calcium-dependent protein kinase 4 (Plasmodium falciparum (isolate 3D7)) (Q8IBS5 whole entry, looked up): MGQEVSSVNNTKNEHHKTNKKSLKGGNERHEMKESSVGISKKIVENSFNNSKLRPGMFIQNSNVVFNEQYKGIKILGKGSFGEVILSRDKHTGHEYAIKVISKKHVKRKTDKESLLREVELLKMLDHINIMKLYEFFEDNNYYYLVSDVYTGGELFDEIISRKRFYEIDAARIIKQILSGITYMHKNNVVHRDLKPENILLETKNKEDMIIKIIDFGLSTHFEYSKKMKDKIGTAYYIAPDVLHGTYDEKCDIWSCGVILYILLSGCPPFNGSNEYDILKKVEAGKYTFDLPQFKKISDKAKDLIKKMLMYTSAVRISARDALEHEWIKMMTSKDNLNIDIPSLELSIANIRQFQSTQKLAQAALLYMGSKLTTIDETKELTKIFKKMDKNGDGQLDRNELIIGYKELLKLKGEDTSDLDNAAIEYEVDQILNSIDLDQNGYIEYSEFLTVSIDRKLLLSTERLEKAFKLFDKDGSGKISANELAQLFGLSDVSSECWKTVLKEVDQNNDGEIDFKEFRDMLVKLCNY
For experiment [9], the system named is Aerobactin synthetase IucA (Klebsiella pneumoniae). Kind of experiment: inhibition of K. pneumoniae IucA enzyme – biochemical, Tocris library, absorbance (AID 1345561).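 Further: 100% = enzyme without compound and 0% = no enzyme.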 The following applies: purified IucA enzyme assay, absorbance (OD) read-out; stronger effect = lower value;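 tested at 8 µM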.
Experiment [10] is described as follows: viability loss in pontine glioma line – cell-based, SU-DIPG-XVII, MIPE5.0, CellTiter-Glo, qHTS, dose response (AID 1347060; cut-off not given, nearly all actives have AC50 up to about 26 µM;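 further: cells exposed to compound for 48 hours before viability readout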). Particulars: CellTiter-Glo ATP luminescence. On the technique in general: In ATP-based viability assays light output follows the ATP content of the culture.
Experiment [11] can be described thus: viability loss in pontine glioma line – cell-based, SU-DIPG-XIII, MIPE4.0, CellTiter-Glo, qHTS, dose response (AID 1347061; cut-off not given, nearly all actives have AC50 up to about 37 µM;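 further: cells exposed to compound for 48 hours before readout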). The following applies: CellTiter-Glo ATP luminescence.
A short description of experiment [12]: viability loss in pontine glioma line – cell-based, JHH-DIPG-1, MIPE4.0, CellTiter-Glo, qHTS, dose response (AID 1347062; cut-off not given, nearly all actives have AC50 up to about 27 µM;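 further: cells exposed to compound for two days before readout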). Particulars: JHH-DIPG-1 viability, CellTiter-Glo ATP luminescence.
Experiment [13] in a line: viability loss in pontine glioma line – cell-based, SU-DIPG-IV, MIPE4.0, CellTiter-Glo, qHTS, dose response (AID 1347063; cut-off not given, nearly all actives have AC50 up to about 30 µM;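 further: compound exposure lasted 48 hours before the viability readout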). Particulars: CellTiter-Glo ATP luminescence.
The nature of experiment [14]: viability loss in pontine glioma line – cell-based, SU-DIPG-XIII, MIPE5.0, CellTiter-Glo, qHTS, dose response (AID 1347064; cut-off not given, nearly all actives have AC50 up to about 23 µM;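 further: cells exposed to compound for 48 hours before the viability read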). The following applies: CellTiter-Glo ATP luminescence.
Experiment [15] in a line: viability loss in pontine glioma line – cell-based, SU-DIPG-XXV, MIPE5.0, CellTiter-Glo, qHTS, dose response (AID 1347065; cut-off not given, nearly all actives have AC50 up to about 26 µM;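 further: cells exposed to compound for 48 hours before ATP readout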). The following applies: CellTiter-Glo ATP luminescence.
Experiment [16] can be described thus: growth inhibition of DIPG cells – cell-based, MIPE4.0 library, CellTiter-Glo luminescence, qHTS (AID 1347066; cut-off not given, nearly all actives have AC50 up to about 30 µM;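 further: cells exposed to compound for 48 hours before readout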). Particulars: SU-DIPG-VI viability, CellTiter-Glo ATP luminescence.
A short description of experiment [17]: JHH-DIPG-1 glioma cell viability, MIPE5.0 library, CellTiter-Glo luminescence, qHTS (AID 1347067; cut-off not given, nearly all actives have AC50 up to about 26 µM;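 further: cells exposed to compound for 48 hours before readout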). The following applies: JHH-DIPG-1 glioma viability, CellTiter-Glo ATP luminescence.
The nature of experiment [18]: growth inhibition of DIPG cells – cell-based, MIPE5.0 library, qHTS (AID 1347068; cut-off not given, nearly all actives have IC50 up to about 30 µM;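 further: cells exposed to compound for 48 hours before viability readout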). Particulars: SU-DIPG-XXV viability.
The nature of experiment [19]: viability loss with induced miR-34 in A549 – imaging, A549 dox-inducible miR-34, nuclei and caspase counts, primary screen (AID 1347080;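 active means compounds whose cell count with miR-34 switched on is under 0.7 times the count with it off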). The following applies: A549 miR-34 inducible, Hoechst nuclei count, 48 h.
Experiment [20] in a line: MELAS cybrid and Rieske KO viability enhancers – cell-based, MELAS cybrids, Rieske KO mouse fibroblasts, CellTiter-Glo, primary screen (AID 1508586;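 active means mean z-score across replicates of 1.96 or higher in either the MELAS or the Rieske mutant cell line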;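 further: z relative to plate mean and SD of compound and empty wells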). The following applies: low glucose.
Experiment [21] is described as follows: galactose survival enhancers in mitochondrial complex I cybrids – cell-based, galactose medium, ATP luminescence, primary screen (AID 1645843;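 active means z-score of at least 1.8 in each of two replicates, scored against plate mean and spread of sample wells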;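 further: positive z means more ATP and so rescue of galactose-driven cybrid death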). The following applies: complex I mutant cybrid cells, 72 h, stronger effect = higher value.
A short description of experiment [22]: chitosan synthesis blockers in C. neoformans – flow cytometry, Cibacron Brilliant Red staining (AID 1347148).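 Further: compound exposure lasted three days at 37 degrees C.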 The following applies: Cryptococcus neoformans chitosan, stronger effect = lower value; at 10 µM unless noted.
Setting [23] is: stronger effect = lower value, cell number ratio, induced over uninduced.
Setting [24] is: measured here: relative caspase fold change +Dox/-Dox.
Where [25] appears, read: measured here: total cells with miR-34 induction, stronger effect = lower value.
[26] abbreviates: measured here: total cells without miR-34 induction.

The structures appear in SMILES notation. Values joined by “and” are separate entries in the source; they are usually repeats but may differ in a detail not shown here. Equal entries are not always repeated. Results filed as inconclusive are left out. For some assays here: Results with a measured potency or affinity are listed apart. Active and inactive are the calls of the source. Unless noted, how the calls were made is not given here.

Sequence of Plasmodium falciparum protein kinase 6 (PK6, PF3D7_1337100) (Q8IDW1 1-305): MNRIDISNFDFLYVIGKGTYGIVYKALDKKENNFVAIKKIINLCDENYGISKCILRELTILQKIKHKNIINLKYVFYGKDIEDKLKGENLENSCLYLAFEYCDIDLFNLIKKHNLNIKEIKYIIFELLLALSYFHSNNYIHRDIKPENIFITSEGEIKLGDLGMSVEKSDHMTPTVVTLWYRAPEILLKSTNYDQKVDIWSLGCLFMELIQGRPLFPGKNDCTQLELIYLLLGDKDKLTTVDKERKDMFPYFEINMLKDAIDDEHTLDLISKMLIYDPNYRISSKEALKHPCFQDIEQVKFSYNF
Sequence of Calcium-dependent protein kinase 1 (Plasmodium falciparum (isolate 3D7)) (P62344 whole entry, looked up): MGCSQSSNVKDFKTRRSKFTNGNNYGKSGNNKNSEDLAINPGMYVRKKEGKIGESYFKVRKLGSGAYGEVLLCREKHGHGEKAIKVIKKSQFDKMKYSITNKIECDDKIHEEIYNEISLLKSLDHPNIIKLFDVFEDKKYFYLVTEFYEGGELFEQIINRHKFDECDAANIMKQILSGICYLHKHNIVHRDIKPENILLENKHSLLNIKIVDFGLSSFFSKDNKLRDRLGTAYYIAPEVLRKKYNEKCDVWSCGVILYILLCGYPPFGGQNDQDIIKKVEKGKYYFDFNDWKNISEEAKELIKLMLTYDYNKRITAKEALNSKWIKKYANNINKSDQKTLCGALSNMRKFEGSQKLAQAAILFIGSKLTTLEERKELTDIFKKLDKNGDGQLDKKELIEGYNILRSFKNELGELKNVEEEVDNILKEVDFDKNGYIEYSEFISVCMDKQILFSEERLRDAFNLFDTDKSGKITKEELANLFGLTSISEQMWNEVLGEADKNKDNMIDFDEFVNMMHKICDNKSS
Sequence of Protein kinase 7 (PK7), Plasmodium falciparum 3D7 (PF3D7_0213400) (Q7YTF7 1-343): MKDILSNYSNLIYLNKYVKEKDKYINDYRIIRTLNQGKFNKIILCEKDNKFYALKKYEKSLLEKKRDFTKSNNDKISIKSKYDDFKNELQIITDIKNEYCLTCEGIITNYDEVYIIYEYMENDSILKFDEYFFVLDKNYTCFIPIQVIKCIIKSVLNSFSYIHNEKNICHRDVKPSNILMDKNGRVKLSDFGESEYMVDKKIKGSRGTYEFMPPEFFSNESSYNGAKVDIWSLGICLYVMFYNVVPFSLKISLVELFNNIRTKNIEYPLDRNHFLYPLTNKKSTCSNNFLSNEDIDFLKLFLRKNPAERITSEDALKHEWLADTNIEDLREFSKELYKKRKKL

In the case of `CCc1ccc(OCc2ccccc2C(=O)Nc2ccc3nc(C)cc(N)c3c2)cc1`, the results for the growth inhibition in [1] and in [4] were 74% (active) and 99% (active), respectively. The inhibition (as a rule, the change of the read-out against control, counted positive when it falls) is 98% (active) in experiment [2] and 0% (inactive) in experiment [3]. In addition, the outcome in [5], in experiment [6], in experiment [7] and in experiment [8] was inactive. Besides, the remaining activity (as a rule, the signal under treatment as a percentage of the control signal) in experiment [9] was 108% (inactive). Besides, the AC50 (commonly the midpoint of the concentration-response curve, whichever way the signal moves) is 9.34 µM (active) in experiment [10]; 11.8 µM (active) in experiment [11]; 3.32 µM (active) in experiment [12]; 3.32 µM (active) in experiment [13]; 7.42 µM (active) in experiment [14]; 8.33 µM (active) in experiment [15]. Besides, the AC50 in experiment [16] is 8.33 µM (active); in experiment [17], 5.25 µM (active). In addition, the half-inhibitory concentration (IC50) (commonly the concentration needed to halve the response being measured) in [18] is 9.34 µM (active). For the same compound, the fold change is 0.988 (inactive) and 0.896 (inactive) in experiment [19] (setting [23]); 1.57 and 0.955 in experiment [19] (setting [24]). Further, the cell count in experiment [19] (setting [25]) is 1370 and 181; in experiment [19] (setting [26]), 1390 and 202. For the same compound, the z-score in experiment [20] (MELAS cybrid survival, CellTiter-Glo 48 h, stronger effect = higher value) was -0.512 (inactive); in experiment [20] (Rieske KO mouse fibroblast survival, CellTiter-Glo 72 h), 0.826; in experiment [21], -0.7 (inactive).
With `Cc1[nH]c(C)c(-c2ccc(Oc3ccc(OC(F)(F)F)cc3)cc2)c(=O)c1Br`, the growth inhibition in experiment [1] was 95% (active) and 97% (active); in experiment [4], 96% (active). Moreover, the inhibition in experiment [2] was -4% (inactive) and -1% (inactive); in [3] it was 1% (inactive) and 2% (inactive). Also, the result in [5], in [6], in experiment [7] and in experiment [8] was inactive.
`CCOc1ccc(-c2nc3ccc(-c4nc5ccc(N6CCN(C)CC6)cc5[nH]4)cc3[nH]2)cc1`: the growth inhibition in [1] was 99% (active); in [4], 100% (active). Also, the inhibition in [2] is 16% (inactive); in experiment [3] it was 1% (inactive). Further, the result in experiment [5], in experiment [6], in experiment [7] and in [8] was inactive. Further, the fold change was 1.13 (inactive) in [19] (setting [23]) and 0.41 in experiment [19] (setting [24]). The cell count in [19] (setting [25]) amounted to 805; in experiment [19] (setting [26]), 711. For the same compound, the fold fluorescence in experiment [22] was 1.62 [at 110.5 µM] (inactive).
Consider `Cc1cccc2[nH]c(-c3ccc(-c4cccc(CN5CCCC5CN)c4)s3)nc12` (centres undefined), for which the growth inhibition in experiment [1] was 45% (inactive); in [4], 91% (active). In addition, the inhibition in experiment [2] is 20% (inactive); in experiment [3] it was 5% (inactive). In addition, the outcome in experiment [5], in [6], in [7] and in [8] was inactive.
Consider `Nc1nc(NCC2CCC(CNS(=O)(=O)c3cccc4ccccc34)CC2)nc2ccccc12` (centres undefined), for which the growth inhibition is 42% (inactive) in experiment [1] and 97% (active) in [4]. The results for the inhibition in experiment [2] and in experiment [3] were 9% (inactive) and 7% (inactive), respectively. Moreover, the outcome in experiment [5], in [6], in experiment [7] and in experiment [8] was inactive. For the same compound, in [9], the remaining activity is 92.3% (inactive). In addition, the fold change in [19] (setting [23]) was 0.954 (inactive); in [19] (setting [24]), 0.891. Further, the cell count in experiment [19] (setting [25]) is 322; in experiment [19] (setting [26]), 338. Besides, in experiment [21], the z-score is -0.705 (inactive).
Regarding `O=C(Cn1cc(C=C2SC(=NC3CCCC3)N(C3CCCC3)C2=O)c2ccccc21)N1CCCC1`, the growth inhibition in [1] and in [4] was 100% (active) in each case. Also, the inhibition in experiment [2] is 5% (inactive); in experiment [3] it was -1% (inactive). The outcome in experiment [5], in experiment [6], in [7] and in experiment [8] was inactive.
In the case of `CC1(C)C(=O)NC2=C1C(=O)C(=O)c1ccccc12`, the inhibition in [2] is -8% (inactive); in experiment [3] it was 1% (inactive). Further, the growth inhibition in [4] was 93% (active). The outcome in experiment [5], in experiment [6], in experiment [7] and in experiment [8] was inactive. The remaining activity in experiment [9] is 80.1% (inactive). In addition, the figures for the fold change in experiment [19] (setting [23]) and in experiment [19] (setting [24]) were 0.672 (active) and 1.77, respectively. For the same compound, the cell count in experiment [19] (setting [25]) was 1170; in [19] (setting [26]), 1740. In experiment [21], the z-score was -0.705 (inactive).
